The full list was thinned out, with hits kept by preference.
Tgondii IFNg: T. gondii growth inhibition with IFN-gamma, primary screen, cell-based; 3.8% of 69,000 active; Toxoplasma gondii growth in IFN-gamma-treated host cells; stronger effect = lower value; AID 1259416, 2018; activity change, negative = inhibition, % (no concentration beside the values); in the data active = activity change below about -70%, passing the limit was not always enough;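 also: host cells are HeLa cells infected with Toxoplasma gondii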
Numbers stand for hits; i = inactive; ! = a repeat was not active.

SMILES	Tgondii IFNg
Cc1oc(-c2ccc(C(=O)NCc3ccccc3Cl)cc2)nc1CN1CCc2ccccc21	i
CCc1[nH]c2ccc(CNc3ncc(F)c(N4CCOCC4)n3)cc2c1C	i
COc1cccc(CN2C[C@@H]3CCN(C(=O)NC(C)C)CC[C@H]3S2(=O)=O)c1	i
COCCNC(=O)C1CCCN(C2CCN(C(=O)c3ccc(F)cc3)CC2)C1 (centres undefined)	i
CN(C)CCOC1CC2(CCN(c3cnccn3)CC2)c2ccccc21 (centres undefined)	i
FC(F)(F)c1ccc(-c2cc(NC3CCNCC3)nc3[nH]ccc23)nc1	i
CCCNC(=O)N(C)C[C@@H]1Oc2cc(C#C[C@@H](C)O)ccc2S(=O)(=O)N([C@H](C)CO)C[C@H]1C	i
CC(C)c1nnsc1CNC(=O)C(C)(C)NC(=O)c1cccs1	i
O=C(CCc1ccc(=O)[nH]n1)N1CCCC(c2ccn[nH]2)C1 (centres undefined)	i
CCN(CC)CC1CN(C(=O)Cc2ccsc2)Cc2nccn2C1 (centres undefined)	i
Clc1ccc(-c2nc(NC3CCN(Cc4ccccc4)CC3)c3ccccc3n2)cc1	i
CCCN(CC1CCCO1)C(=O)c1ccc(-n2cccc2)cc1 (centres undefined)	i
O=C(Oc1ccc(Oc2ccccc2)cc1)N1CCC(OC(=O)n2ccnc2)CC1	-97.2
CN(C)CCN1C(=O)CCC12CCN(c1ccc(C#N)cn1)CC2	i
CCc1cccc(NC(=O)c2nc(Nc3ccc(C)cc3)c3ccccc3n2)c1	i
NC(=O)N1Cc2nccn2CC(Cn2cncn2)C1 (centres undefined)	i
C[C@H](CO)N1C[C@H](C)[C@H](CN(C)C(=O)Cc2cccnc2)Oc2cc(C#Cc3ccccc3F)ccc2S1(=O)=O	-88.5
CCc1nc2ccccc2n1CCC(=O)N1CCC(CO)(Cc2cccc(C(F)(F)F)c2)CC1	i
COc1ccc(OC)c(-c2ncc(C)cc2Cl)c1	i
COC(=O)c1cccc(-n2nnnc2SCC(=O)Nc2ccc(F)cc2)c1	i
COc1ccc(C2c3[nH]c4ccccc4c3CCN2C(=O)c2ccc(N(C)C)cc2)cc1 (centres undefined)	i
CCOCC1CC2(CCN(Cc3cnn(C)c3)CC2)CO1 (centres undefined)	i
COCCN1C2(CCN(C(=O)N3CCOCC3)C2)c2ccccc2S1(=O)=O (centres undefined)	i
COc1ccccc1NC(=O)Nc1ccc(-c2nc(-c3ccc(C)cc3C)co2)cc1	i
COCC(=O)N1CCC2(CC1)CN(Cc1nccs1)CCO2	i
SMILES	Tgondii IFNg
CN1CCN(Cc2ccccc2Oc2ncc(C(F)(F)F)cc2Cl)CC1	i
COc1ccc(NC(=O)Nc2ccc(-c3nc(-c4ccc(C)cc4)co3)cc2)cc1Cl	i
CN(C)CC(=O)NCCC1CCCCN1 (centres undefined)	i
COc1cccc(CC(=O)NCc2cnn3ccccc23)c1	i
CCCN1CCC2(CC1)NC(=O)N(CC1CCN(C(=O)Cc3csc(C)n3)CC1)C2=O	i
CCN(CC)C1CCN(c2ccc(-c3ccccc3OC)nn2)C1 (centres undefined)	i
COc1ccc(-c2cc(C(=O)Nc3ncc(-c4ccc(F)cc4)n3C)on2)cc1	i
Cc1ccc(-c2nc(C)c(CCNC(=O)C(=O)Nc3cc(F)ccc3F)s2)cc1	i
CC(=O)N1CCC(C(=O)NCC2(Cn3ccnc3)CC2)CC1	i
CC(=O)N1CC(=O)N(c2ccccc2)CC12CCN(C(=O)N1CCCC1)C2 (centres undefined)	i
COc1cccc([C@@H]2CCN(C3CCN(C(=O)c4ccncc4)CC3)C[C@H]2O)c1	i
CN(C)CC1(O)CCCN(S(=O)(=O)N(C)Cc2ccccc2)CC1 (centres undefined)	-78
O=S(=O)(Cc1ccc(F)cc1)Cc1noc(-c2ccc(OC(F)(F)F)cc2)n1	i
CC(C)n1ccc(-c2cc(C(=O)N3CCC(C(N)=O)CC3)c3ccccn23)n1	i
O=C(Nc1ccc(Cl)cc1)c1c(O)c2cccnc2n(-c2cccc(F)c2)c1=O	-102.3
CCOc1ccc(CC(=O)N2CCC3(CC2)Nc2cc(F)ccc2-n2cccc23)cc1OCC	i
Cc1cccc(-c2nc(C)c(CCNC(=O)C(=O)Nc3c(C)cccc3C)s2)c1	i
CO[C@H]1CN(C)C(=O)c2cc(NC(=O)c3nc4ccccc4s3)ccc2OC[C@@H](C)NC[C@H]1C	i
COC(=O)c1ccc2c(C(=Nc3ccc(N(C)C(=O)CN4CCN(C)CC4)cc3)c3ccccc3)c(O)[nH]c2c1	-77.7
Clc1ccc(SCc2ccsc2-c2ncns2)cc1	-76.7
COCCN1CCC2(CC1)CN(c1ccccn1)CCO2	i
COc1cccc(CNC(=O)c2c(O)c3cccnc3n(-c3cccc(F)c3)c2=O)c1	-98.4
Cc1ccc(NC(=O)N2CCCn3nnc(CN4CCCCC4)c3C2)cc1	i
Cc1nc(N2CCCC2)nc2c1CCN(c1ncccn1)CC2	i
CCS(=O)(=O)NCCc1sc(-c2ccc(OC)cc2)nc1C	i
SMILES	Tgondii IFNg
CCCCS(=O)(=O)NC1CCc2c(ccc(=O)n2CC2CC2)C1 (centres undefined)	i
Fc1cnc(N2CCC[C@]3(C[C@@H](Oc4ncccc4F)CO3)C2)nc1	i
COC(=O)c1ccc(Cl)cc1NC(=O)c1c(-c2c(F)cccc2Cl)noc1C	i
Cc1oc(C2CCN(S(=O)(=O)c3cc(F)ccc3F)CC2)nc1C(=O)N1CCCC1	i
O=C(NCc1cccnc1)c1ccccc1C(=O)Nc1sc2ccccc2c1Cl	-94
N#Cc1cnc(SCc2cc(=O)[nH]c3ccccc23)nc1N	-100.5
CC(C)N(Cc1ccccc1)C(=O)c1cc2cccnc2n(Cc2ccc(F)cc2)c1=O	-95.6
O=C(COc1ccc(C(=O)N2C[C@H]3CC[C@H]2C3)cc1)N1CCCCC1	i
COc1ccc(S(=O)(=O)N2CCC3(CC2)Nc2cc(F)ccc2-n2cccc23)cc1	i
COc1ccc2c3c(n(C)c2c1)[C@H](CO)N(C(=O)Nc1ccc(F)cc1)CC31CCN(S(=O)(=O)c2cccc(C)c2)CC1	-74.1
C=C(NC(=O)C(=C)NC(=O)c1csc(C2=N[C@H]3c4csc(n4)[C@H]4NC(=O)c5csc(n5)[C@H]([C@@](C)(O)[C@@H](C)O)NC(=O)[C@H]5CSC(=N5)/C(=C/C)NC(=O)[C@H]([C@@H](C)O)NC(=O)c5csc(n5)[C@]3(CC2)NC(=O)[C@H](C)NC(=O)C(=C)NC(=O)[C@H](C)NC(=O)[C@H](C(C)CC)N[C@@H]2C=Cc3c([C@H](C)O)cc(nc3[C@H]2O)C(=O)O[C@@H]4C)n1)C(N)=O (some centres undefined)	i
CCNC(=O)c1nc(-c2ccc(Cl)cc2)n2c1CCCCC2	i
c1ccc2c(c1)nc1c2ccc2[nH]onc21	i
COc1ccc(-c2ccc([C@H]3[C@H](C#N)N(C(=O)NC(C)C)[C@H]3CO)cc2)cc1	i
Cc1ccccc1-c1ccc2c(c1)O[C@H](CN(C)C(=O)Nc1ccc(C(F)(F)F)cc1)[C@H](C)CN([C@H](C)CO)S2(=O)=O	i
Cc1oc(-c2ccc(C(=O)N3CCCCCC3)cc2)nc1CN1CCc2ccccc21	-101.2
CC(C)(C)c1ccc(C(=O)N2CCN(C(=O)c3ccc(C(C)(C)C)cc3)CC2)cc1	i
CC1=C(C(=O)NCc2ccc(Cl)cc2)C2(CCN(S(=O)(=O)c3cccs3)CC2)OC1=O	i
O=C1C2C3C=CC(O3)C2C(=O)N1OCc1c(F)cccc1Cl (centres undefined)	i
CCN1C(=O)N(CCCc2cccnc2)C(=O)C12CCN(Cc1ccc(N3CCCC3)cc1)CC2	i
COc1ccc(Cl)cc1S(=O)(=O)N1CCC2(CC1)Nc1cc(C)ccc1-n1cccc12	i
CO[C@@H]1CCN(Cc2ccc3c(c2)OCO3)[C@H]1Cc1cccnc1	i
Cc1cccc(CN2CCC(CNc3nc(-c4ccc(Cl)cc4)nc4ccccc34)CC2)c1	i
CCC(=O)NCCc1sc(-c2cccc(F)c2)nc1C	i
CN1CC(=O)N(c2cccc(F)c2)CC12CCN(C(=O)c1cccn1C)C2 (centres undefined)	i
